The values below come from PubChem BioAssay (NCI).

Some test systems named below: SR leukemia; RPMI-8226 leukemia; OVCAR-8 ovarian; OVCAR-5 ovarian; OVCAR-4 ovarian; SK-OV-3 ovarian; IGROV1 ovarian; HS 578T breast; NCI/ADR-RES ovarian; OVCAR-3 ovarian.
Experiment in all cases: NCI-60 one-dose screen, 48 h (100 = growth as untreated, 0 = no growth, -100 = all killed)
What all share (details): 10 µM unless noted

Several values for one entry are separate records, joined by “and”; a condition that tells them apart may be missing. Equal values may be shown once. About 83,000 compounds went through this panel and 20% of them were active in at least one assay; those are over-represented in the sample as a whole.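 Assay: single dose, 48 h. Readout: percent growth (0 = no net growth; negative = cell death). Active: <10.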 A number with no mark means an inactive call. Activity calls are given as the source filed them.

As for `C/C(=C(\c1ccc(OCCN2CCOCC2)cc1)c1ccc(OC(=O)C2CCCCC2)cc1)c1ccc(Cl)cc1`, the growth in the test with SR leukemia is 94.2%; in the test with RPMI-8226 leukemia it was 44.8%; in the test on OVCAR-8 ovarian it was 101%; in the test on OVCAR-5 ovarian, 95.6%; with OVCAR-4 ovarian it was 111%; in the test on SK-OV-3 ovarian, 96.6%. In addition, the growth with IGROV1 ovarian was 103%; with HS 578T breast it was 97.9%; in the test on NCI/ADR-RES ovarian, 98%.

Take `CCOC(=O)c1cc2c(n1Cc1cc(OC)cc(OC)c1Br)-c1nc(NC(C)=O)sc1CCC2`: the growth is 58.9% in the test on SR leukemia; 60.5% with RPMI-8226 leukemia; 64.9% in the test on OVCAR-8 ovarian; 115% in the test on OVCAR-5 ovarian; 73.4% with OVCAR-4 ovarian; 82.1% in the test on SK-OV-3 ovarian. Also, the growth was 87.5% in the test on IGROV1 ovarian, 64.6% with HS 578T breast and 78.6% in the test on NCI/ADR-RES ovarian.

Turning to `CC12OC(CC(O)C1O)n1c3ccccc3c3c4c(c5c6ccccc6n2c5c31)C(=O)N(CCN1CCOCC1)C4=O` (stereo not drawn), the growth is 1.71% (active) in the test on SR leukemia; 6.35% (active) in the test on RPMI-8226 leukemia; 17% in the test with OVCAR-8 ovarian; 24.7% in the test with OVCAR-5 ovarian; 22.9% in the test with OVCAR-4 ovarian; -8.93% (active) with SK-OV-3 ovarian. Besides, the growth is 5.73% (active) in the test on IGROV1 ovarian, 20.8% in the test on OVCAR-3 ovarian and 15.4% in the test with NCI/ADR-RES ovarian.

For `C[C@]12CCc3c(ccc4cc(O)ccc34)[C@@H]1C[C@H](O)[C@@H]2O`, the growth with SR leukemia is 110%; in the test on RPMI-8226 leukemia, 97.1%; in the test with OVCAR-8 ovarian, 94%; with OVCAR-5 ovarian it was 104%; with OVCAR-4 ovarian, 106%; with SK-OV-3 ovarian, 106%. In addition, the growth was 103% with IGROV1 ovarian, 84.9% with HS 578T breast and 96% in the test on NCI/ADR-RES ovarian.

In the case of `COc1cc2nc3cc([N+](=O)[O-])ccc3c(NCCNCC(C)(C)O)c2cc1OC`, the growth is -12.2% (active) in the test with SR leukemia; -8.62% (active) with RPMI-8226 leukemia; -3.94% (active) in the test on OVCAR-8 ovarian; 8.33% (active) with OVCAR-5 ovarian; -31.8% (active) with OVCAR-4 ovarian; 17.8% with SK-OV-3 ovarian. The growth with IGROV1 ovarian was -15.9% (active); in the test on OVCAR-3 ovarian, -31.2% (active); in the test on NCI/ADR-RES ovarian, 55%.

For `CCOc1ccccc1NC(=O)c1cc2ccccc2cc1O`, the growth in the test with SR leukemia was 45.5%; with RPMI-8226 leukemia, 25.8%; in the test with OVCAR-8 ovarian it was 52%; in the test on OVCAR-5 ovarian, 114%; in the test on OVCAR-4 ovarian, 61%; in the test on SK-OV-3 ovarian, 81.3%. Besides, the figures for the growth in the test with IGROV1 ovarian, in the test with HS 578T breast and in the test with NCI/ADR-RES ovarian were 60.3%, 51.6% and 28.7%, respectively.

For `N=C1/C(=C2\NC3C=CC=CC3S2)C(c2ccc(Cl)cc2)C2C(=O)N(c3ccccc3)C(=S)N12` (stereo not drawn), the growth with SR leukemia was 105%; with RPMI-8226 leukemia, 103%; in the test with OVCAR-8 ovarian, 99.1%; in the test with OVCAR-5 ovarian, 106%; in the test on OVCAR-4 ovarian it was 101%; in the test on SK-OV-3 ovarian, 105%. In addition, the growth with IGROV1 ovarian is 92.8%; with OVCAR-3 ovarian, 106%; with NCI/ADR-RES ovarian it was 95.8%.

Turning to `O=C(c1cccc(Br)c1)N1CCN(c2ccnc3cc(Cl)ccc23)CC1`, the growth was 118% with SR leukemia; 70.7% in the test with RPMI-8226 leukemia; 80.2% with OVCAR-8 ovarian; 90% with OVCAR-5 ovarian; 54.9% with OVCAR-4 ovarian; 98.3% with SK-OV-3 ovarian. In addition, the growth with IGROV1 ovarian is 90.6%; with OVCAR-3 ovarian, 86.9%; with NCI/ADR-RES ovarian, 88.1%.

Regarding `CS(=O)(=O)Nc1cc(-c2ccc3ncnc(Nc4ccc(F)c(Cl)c4)c3c2)cnc1Cl`, the growth in the test with SR leukemia is 0.546% (active); in the test on RPMI-8226 leukemia it was -24% (active); in the test on OVCAR-8 ovarian it was 15.8%; in the test with OVCAR-5 ovarian, 15.3%; with OVCAR-4 ovarian, 17.6%; in the test with SK-OV-3 ovarian it was -19.6% (active). In addition, the growth in the test on IGROV1 ovarian was -14.1% (active); in the test with OVCAR-3 ovarian it was -22.6% (active); in the test with NCI/ADR-RES ovarian it was 34.2%.

Take `CC(=O)Nc1c(I)c(NC(C)=O)c(I)c(C(=O)O)c1I`: the growth with SR leukemia was 86.7% and 80.5%; in the test on RPMI-8226 leukemia, 106% and 112%; in the test with OVCAR-8 ovarian, 101% and 96.3%; in the test with OVCAR-5 ovarian, 102% and 108%; in the test with OVCAR-4 ovarian, 90.4%; with SK-OV-3 ovarian, 105% and 110%. In addition, the growth was 108% in the test on IGROV1 ovarian; 105% and 171% in the test with HS 578T breast; 106% and 109% with NCI/ADR-RES ovarian.

Turning to `COc1cc(/C=C2/C=C(c3ccc(C(C)(C)C)cc3)N(CCc3ccc(S(N)(=O)=O)cc3)C2=O)cc(OC)c1OC`, the growth with SR leukemia was 18.4%; in the test with RPMI-8226 leukemia it was -5.19% (active); in the test with OVCAR-8 ovarian it was 57.4%; with OVCAR-5 ovarian it was 91.4%; with OVCAR-4 ovarian it was 54.7%; in the test on SK-OV-3 ovarian it was 79.9%. The growth in the test on IGROV1 ovarian is 70.5%; in the test on OVCAR-3 ovarian, 48.8%; with NCI/ADR-RES ovarian, 71.8%.

`COC(=O)/C=C1/SC(=Nc2ccc([N+](=O)[O-])cc2)N(CCc2c[nH]c3ccccc23)C1=O`: the growth is 1.73% (active) in the test on SR leukemia; 2.18% (active) in the test on RPMI-8226 leukemia; 42% in the test with OVCAR-8 ovarian; 112% with OVCAR-5 ovarian; 66.2% in the test on OVCAR-4 ovarian; 105% with SK-OV-3 ovarian. The growth in the test on IGROV1 ovarian was 62%; with HS 578T breast, 63.5%; with NCI/ADR-RES ovarian, 66.9%.
